Assay results reported in PubChem BioAssay AID489025 (Southern Research Specialized Biocontainment Screening …, 2010).
Out of some 2,300 compounds screened, about 790 (34%) were called active. No rule for the calls is given here. This is one part of the list. Entries with a potency or affinity are not part of this list.

test: THP-1 cell cytotoxicity, dose response, cytotoxicity control for non-replicating M. tuberculosis project (AID 489025); settings: THP-1 cell viability; series mostly up to 40 µM

Row | SMILES | outcome
1 | O=C(CNC(=O)c1ccccc1F)OCc1csc(-c2ccccc2)n1 | inactive
2 | O=C(NCc1ccc2c(c1)OCO2)c1ccc(Cl)s1 | inactive
3 | C=CCc1ccc2oc(C(=O)OCC)cc(=O)c2c1O | inactive
4 | CCc1ccc(C(C)NC(=O)C2CCCO2)cc1 (stereo unspecified) | inactive
5 | CC1=CC(=O)NP(=O)(Oc2ccc3ccccc3c2)N1 (stereo unspecified) | inactive
6 | O=C(NNc1nc2ccccc2s1)c1ccc(F)cc1 | inactive
7 | Cc1nc2ccc(NC(=O)COc3cccc(F)c3)cc2s1 | inactive
8 | COc1cc(/C=C2/C(=O)NN(c3cccc(C)c3)C2=O)ccc1OC(=O)c1ccco1 | inactive
9 | COc1cc(NC(=O)C/C(C)=N/NC(=O)c2cccs2)c(OC)cc1Cl | inactive
10 | Cc1cccc2nc(CSc3nc4cc([N+](=O)[O-])ccc4s3)cn12 | inactive
11 | O=C(O)c1ccc(NCc2ccc(Br)cc2)cc1 | inactive
12 | O=C(CN1CCOCC1)N/N=C/c1ccc(-c2ccc(Br)cc2)o1 | inactive
13 | CCCOC(=O)c1cc(-c2ccc(C=O)o2)ccc1Cl | inactive
14 | COC(=O)c1cc(-c2ccc(OC)cc2)on1 | inactive
15 | CCOC(=O)c1c(-c2ccccc2)csc1NC(=O)CCN1CCOCC1 | inactive
16 | CCOC(=O)c1sc(NC(=O)CCN2CCOCC2)c(C(=O)OCC)c1C | inactive
17 | CCOC(=O)CNC(=O)N1c2ccccc2Sc2ccccc21 | inactive
18 | CCOC(=O)Nc1cccc(OCC(=O)Nc2ccc(OC)cc2OC)c1 | inactive
19 | COc1cc(/C=N/Nc2ccc(Cl)c(C(=O)O)c2)ccc1OC(=O)c1ccco1 | inactive
20 | CC(C)CSc1nnc2c3ccccc3n(C)c2n1 | inactive
21 | Cc1ccc(/C(O)=C/c2nc3ccccc3oc2=O)cc1 | inactive
22 | COc1ccc(C(=O)COC(=O)c2ccc(Cl)nc2)c(OC)c1 | inactive
23 | O=C1CC(N2CCN(c3ccc(F)cc3)CC2)C(=O)N1Cc1ccccc1 (stereo unspecified) | inactive
24 | O=C(NNc1c(F)c(F)cc(F)c1F)c1cc2ccccc2oc1=O | inactive
25 | Nc1ccc2cc(Br)ccc2c1 | inactive
26 | O=C(OCC(=O)N1CCCc2ccccc21)c1ccc(S(=O)(=O)C(F)F)cc1 | inactive

Row | SMILES | outcome
27 | O=C(C1CCN(C2CC(=O)N(Cc3ccccc3)C2=O)CC1)N1CCCCCC1 (stereo unspecified) | inactive
28 | Cc1cccc(OC(=O)c2ccc3nccnc3c2)c1 | inactive
29 | CCOC(=O)C1(CC2CCCCO2)CCN(Cc2nccn2-c2ccc(OC)cc2)CC1 (stereo unspecified) | inactive
30 | O=C(COc1ccc2ccccc2c1Br)N1CCCC1 | inactive
31 | C=CC(=O)Oc1ccc(N2Cc3ccccc3C2=O)cc1 | inactive
32 | CCOC(=O)Cn1nc(/C=C/c2ccccc2)ccc1=O | inactive
33 | O=C1NC(Cc2c[nH]c3ccccc23)C(=O)N1CCOc1ccccc1 (stereo unspecified) | inactive
34 | CC(C)c1nnc(NC(=O)c2sc3ccccc3c2Cl)s1 | inactive
35 | CC(C)c1nnc(NC(=O)c2cc3cc(Br)ccc3oc2=O)s1 | inactive
36 | O=C(N/N=C/C=C/c1ccccc1)c1cccs1 | inactive
37 | N/C(=N\OC(=O)c1cccs1)c1ccccc1 | inactive
38 | O=C(OCC(=O)c1c[nH]c2ccccc12)c1ccc([N+](=O)[O-])s1 | inactive
39 | CCOC(=O)c1c(C)[nH]c(C)c1C(=O)COC(=O)c1ccc([N+](=O)[O-])s1 | inactive
40 | CC1(C)CC(=O)C2=C(C1)OC(N)=C([N+](=O)[O-])C2c1ccc(C#N)s1 (stereo unspecified) | inactive
41 | COC(=O)C1=C(N)OC2=C(C(=O)CC(C)(C)C2)C1c1cccnc1 (stereo unspecified) | inactive
42 | COc1ccccc1NC(=O)CCN1CCN(c2ccc(Cl)cc2)CC1 | inactive
43 | O=[N+]([O-])c1ccc(CSc2nnc(-c3cccnc3)o2)cc1 | inactive
44 | CC1(c2nnc(-c3ccc(F)cc3)o2)CC(c2cccc(Cl)c2)=NO1 (stereo unspecified) | inactive
45 | COC(=O)CCn1c(C)cc(C(=O)COc2ccccc2C(N)=O)c1C | inactive
46 | CCOC(=O)C(C)Oc1ccc(OCc2ccccc2)cc1 (stereo unspecified) | inactive
47 | CCCNC(=O)c1ccc(COc2ccc(C)cc2)o1 | inactive
48 | Cc1ccc(/C=C2\SC(N3CCCC3)=NC2=O)cc1 | inactive
49 | CCNC(=O)NC(=O)C(C)OC(=O)CCCSc1nc2ccccc2s1 (stereo unspecified) | inactive
50 | O=[N+]([O-])c1ccc(Nc2ccccc2O)c2nonc12 | inactive
51 | O=[N+]([O-])c1ccc(Nc2ccccc2)c2nonc12 | inactive
52 | CC1(c2nnc(-c3ccccc3)o2)CC(c2ccc(Cl)cc2)=NO1 (stereo unspecified) | inactive

Row | SMILES | outcome
53 | C/C(=N/NC(=O)c1ccncc1)C1=C(O)CC(C)(C)CC1=O | inactive
54 | Cn1cccc1/C=N/NC(=O)c1ccncc1 | inactive
55 | O=[N+]([O-])c1cncc([N+](=O)[O-])c1Nc1ccccc1Cl | inactive
56 | Cc1cccc(NC(=O)c2ccc(OC3CSC3)cc2)c1 | inactive
57 | O=C(N/N=C/c1ccc(OC(=O)c2cccs2)cc1)c1ccccn1 | inactive
58 | COc1ccc(Cc2nnc(SCc3ccc([N+](=O)[O-])cc3)o2)cc1 | inactive
59 | O=C(OCC(=O)N1CCC(c2ccccc2)=N1)c1ccc([N+](=O)[O-])s1 | inactive
60 | COc1cccc(NC(=O)c2ccc(Cn3cc([N+](=O)[O-])cn3)o2)c1 | inactive
61 | O=C(Nc1ccc2c(c1)CCC2)c1ccc(Br)o1 | inactive
62 | CC(OC(=O)c1ccc([N+](=O)[O-])s1)C(=O)NC1CCCCC1C (stereo unspecified) | inactive
63 | CC(=O)c1ccc(NC(=O)CCc2ccc(C)o2)cc1 | inactive
64 | CC(C)(C)C(=O)/C=C/Nc1ccccc1O | inactive
65 | O=C(CC1CC2CCC1C2)NCc1cccs1 (stereo unspecified) | inactive
66 | O=C(OCC(=O)N1CCc2ccccc2C1)c1cccc([N+](=O)[O-])c1 | inactive
67 | O=C(CCS(=O)(=O)c1ccc(Cl)cc1)Oc1ccc2c(c1)OCO2 | inactive
68 | CCc1cc(C=NC2CCCCC2)c(O)s1 | inactive
69 | Cc1ccc(CSc2nnc(-c3cccnc3)o2)cc1 | inactive
70 | Cc1ccccc1C1=N/C(=C/c2cccnc2)C(=O)O1 | inactive
71 | CCCc1nnc(NC(=O)c2cc3ccccc3oc2=O)s1 | inactive
72 | COc1cc(OC)c2c(OC)cccc2n1 | inactive
73 | CC(NC(=O)c1cc2ccccc2oc1=O)c1ccccc1 (stereo unspecified) | inactive
74 | Cc1ccc(C(C)NC(=O)c2cc3ccccc3oc2=O)cc1C (stereo unspecified) | inactive
75 | CCCc1cc(C(=O)Nc2cccc(C(C)=O)c2)no1 | inactive
76 | Cc1cc(OCC(=O)Nc2ccncc2)ccc1Br | inactive
